Most compounds without a hit are left out; they make up all but 19% or so of the library.
DT40 TDP1 CPT = growth inhibition of DT40 Tdp1-/-;hTDP1 cells with camptothecin (screen for TDP1 inhibitors); chicken DT40 Tdp1-/-;hTDP1 cells + 20 nM CPT, ATP luminescence, 48 h; Potency, µM (series often up to 46.2 µM), for inactives: at the highest dose activity change, negative = growth inhibition, actives largely listed as inhibitors; hit rate 12% among 420,000; note: potency is the fitted concentration of half-maximal effect; nearly all actives have a fitted effect of over 55% in size
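Cell growth measured by CellTiter-Glo luminescence after a minimum 48 h, 37 C compound exposure with 20 nM CPT in Tdp1-knockout DT40 cells stably expressing hTDP1, seeded 400/well; qHTS titration format.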
IL1B secr inh = inhibitors of inflammasome signaling (IL-1 beta secretion) | THP-1 LPS/ATP IL-1B secretion, AlphaLISA, 16 h; stronger effect = lower value | activity change, % at 57.5 µM | hit rate 4.7% among 360,000 | AID 743279; in the data active = activity change below about -50%; inconclusive = mostly about -30% to -49%
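THP-1 cells pretreated 1 hr with compounds (up to 57.5 uM final), then stimulated with LPS (250 ng/mL final) plus ATP (1.25 mM final); secreted IL-1B measured by AlphaLISA after 16 hr, decreased signal indicating inhibition.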
DT40 TDP1 no CPT = qHTS for Inhibitors of human tyrosyl-DNA phosphodiesterase 1 (TDP1): qHTS in cells in absence of CPT. AID 686978, 2013. hit rate 15% among 420,000. Potency, µM (highest dose often 46.2 µM), for inactives: top-dose activity change, negative = growth inhibition, hits mostly inhibitors. DT40 Tdp1-/- hTDP1 cells, no CPT, ATP luminescence, 48 h; note: potency is the fitted concentration of half-maximal effect; nearly all actives have a fitted effect of over 55% in size
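Compound effects on proliferation are scored in DT40 Tdp1-/-;hTDP1 cells in the absence of CPT. ATP levels (CellTiter-Glo luminescence) are recorded after a ≥48 hr, 37 °C incubation.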
TDP1 block = inhibitors of human tyrosyl-DNA phosphodiesterase TDP1; Q9NUW8; recombinant TDP1, AlphaScreen DNA substrate cleavage; Potency, µM (series often up to 130 µM), for the others: at the highest dose activity change, negative = inhibition, usual class: inhibitors; hit rate 0.28% among 350,000; note: potency is the fitted concentration of half-maximal effect; nearly all actives have a fitted effect of over 40% in size
Target sequence (Q9NUW8 whole entry, looked up): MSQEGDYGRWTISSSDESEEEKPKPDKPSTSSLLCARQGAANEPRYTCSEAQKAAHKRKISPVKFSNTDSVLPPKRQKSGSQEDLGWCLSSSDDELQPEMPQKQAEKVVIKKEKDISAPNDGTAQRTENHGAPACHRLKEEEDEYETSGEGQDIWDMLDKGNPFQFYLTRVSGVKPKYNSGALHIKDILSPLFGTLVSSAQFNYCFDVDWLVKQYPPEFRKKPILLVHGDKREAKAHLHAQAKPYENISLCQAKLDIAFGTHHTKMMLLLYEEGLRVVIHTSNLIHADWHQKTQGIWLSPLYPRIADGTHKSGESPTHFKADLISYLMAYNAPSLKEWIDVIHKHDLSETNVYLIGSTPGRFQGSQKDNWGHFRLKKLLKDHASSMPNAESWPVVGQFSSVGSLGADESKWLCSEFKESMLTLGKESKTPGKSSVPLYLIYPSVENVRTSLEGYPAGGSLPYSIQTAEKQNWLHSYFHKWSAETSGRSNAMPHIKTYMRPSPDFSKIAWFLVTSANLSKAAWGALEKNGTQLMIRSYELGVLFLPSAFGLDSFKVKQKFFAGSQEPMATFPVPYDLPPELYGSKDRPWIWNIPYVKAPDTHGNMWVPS
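Signal: AlphaScreen proximity between streptavidin donor and anti-FITC acceptor beads on intact substrate. Reaction: Tdp1 1 nM, substrate 15 nM final, 5 min RT after 15 min compound preincubation.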
Giardia killer = kills Giardia lamblia | Giardia lamblia trophozoite viability | activity change, % at 7.66 µM, hits read low | hit rate 0.15% among 340,000; in the data active = activity change below about -80%; inconclusive = between about -30% and that limit;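 note: parasites exposed to compound for two days anaerobically before the ATP read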
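Anaerobic 48 hrs incubation at 37 deg C of 100 trophozoites/well with test compounds; ATPLite 1-Step luminescence, 15-30 min RT, reports cellular ATP as viability.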
ELG1 repair inh = inhibitors of ELG1-dependent DNA repair in HEK293T cells; hit rate 2.3% among 330,000; HEK293T ELG1-luciferase reporter, luminescence, 16 h; DNA damage induced by 5-fluorouridine; AID 504467; Potency, µM (highest dose often 46.1 µM), for inactives: at the highest dose activity change, negative = inhibition, usual class: inhibitors; note: potency is the fitted concentration of half-maximal effect; nearly all actives have a fitted effect of over 55% in size
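Overnight (16 hr) co-exposure of 2,000 cells/well to 5-fluorouridine and compound at 37 °C preceded detection. Luciferase was quantified via ONE-Glo luminescence; loss of signal denotes inhibition.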
Starred values were filed as active, the others as inactive; ? = inconclusive; . = no result given; [ ] = another dose, or the depositor's remark. Unless noted, calls come from the whole dose curve; as a rule, active = well fitted curve in the direction sought with a large enough effect; inconclusive = small, poorly fitted or top-dose-only effect, or another doubt; inactive = no such curve, though single readings can be large; an effect the other way counts as inactive or inconclusive. % is set by controls: 0 for no effect and ±100 for the full control effect.

SMILES	DT40 TDP1 CPT	IL1B secr inh	DT40 TDP1 no CPT	TDP1 block	Giardia killer	ELG1 repair inh
CCn1ccnc1CN(C)C(=O)c1cc(COc2ccc(OC)c3ccccc23)on1	15µM*	-16	?	1%	28	-5%
CC(C)C1CC(CCNCc2ccc3c(c2)OCO3)(c2ccccc2)CCO1 (configuration not stated)	?	-69*	?	.	-1	-24%
Cc1ccc(NC(=S)N/N=C/c2c(C)nn(-c3ccccc3)c2N2CCCC2)cc1	12%	30	?	3%	-7	25%
Cc1ccc2nc(C)c3c(c2c1)N(c1ccc(F)cc1)CC3	10µM*	.	?	.	-9	?
CCOc1ccccc1-c1nc(-c2cc3ccc(C)cc3[nH]c2=O)no1	26µM*	-22	?	-2%	12	?
COC(=O)C1=C(C)N(Cc2ccccc2)C(=NCc2ccc3c(c2)OCO3)N[C@H]1c1ccccc1	?	-57*	18µM*	1%	5	?
Cc1cccc(OCCn2nc(C(=O)O)c3ccccc3c2=O)c1	-18%	15	-28%	9%	8	?
COc1ccc2cc(C(=O)C3CCCN(C(=O)c4csnn4)C3)ccc2c1 (configuration not stated)	-20%	-1	?	0%	-11	?
Oc1ccc(Br)cc1Cn1nnc2ccccc21	-58%	14	?	.	-19	4%
N#CC[n+]1cccc(Br)c1	2%	.	1%	.	.	.
CC(C)c1ccccc1NC(=O)C1CN(S(=O)(=O)c2ccccc2)CCN1S(=O)(=O)c1ccccc1 (configuration not stated)	?	?	?	1%	22	-10%
Fc1ccc2nc(N3CCCC3)sc2c1	7%	28	3%	1%	19	?
CSc1ncc(CN2CCCC(C(=O)Nc3ccc(-c4ccco4)cc3)C2)cn1 (configuration not stated)	?	7	?	10%	-2	2%
O=C(NCC1Cc2cc(F)cc(-c3cnccn3)c2O1)c1cccc(Cl)c1 (configuration not stated)	?	.	18µM*	.	.	.
COc1ccc(-c2noc(C3CCCN(C(=O)c4ccccc4OC)C3)n2)cc1 (configuration not stated)	?	-25	15µM*	.	7	-8%
COCCNC(=O)/C(=C/c1ccccc1Cl)c1ccccc1	29µM*	?	?	0%	25	-15%
O=C1/C(=C/c2ccc(O)cc2)COc2ccccc21	0%	-104*	-17%	22%	-21	?
CC(C)CNC(=O)c1cccc(NC(=O)c2ccc(Cl)c([N+](=O)[O-])c2)c1	21µM*	-112*	21µM*	4%	-2	?
O=c1oc2cc(O)ccc2c2ccccc12	-6%	-21	-13%	-3%	0	?
COc1ccc(Cl)cc1NC(=O)C1CCN(c2ncnc3c2nc2n3CCCCC2)CC1	16µM*	.	9.2µM*	4%	.	.
O=C(CCN1CCC(c2ccccc2)C1)c1ccccc1 (configuration not stated)	3.7µM*	3	3.7µM*	7%	-13	-12%
O=C(Nc1ccc(S(=O)(=O)NCc2cccnc2)cc1)c1ccccc1Cl	13µM*	2	10µM*	3%	-11	-14%
Cc1ccccc1C(=O)N/N=C1/SCC(=O)N1Cc1ccccc1	2%	0	-23%	0%	-6	8%
CCc1cc(=O)[nH]c(SCCC(F)=C(F)F)n1	-15%	1	-12%	-1%	14	6%
Cc1cccc(NC(=O)CNC(=O)[C@H]2O[C@@H](n3ccc(N)nc3=O)[C@H](O)[C@@H]2O)c1C	-10%	2	17%	.	.	.
SMILES	DT40 TDP1 CPT	IL1B secr inh	DT40 TDP1 no CPT	TDP1 block	Giardia killer	ELG1 repair inh
CCC(CC)C(=O)c1c[nH]c(C(=O)OC)c1	-1%	2	-4%	-5%	2	3%
CC(=O)N[C@@H](CC(C)C)C(=O)N[C@@H](CC(C)C)C(=O)N[C@H](C=O)CCCN=C(N)N	.	.	.	8%	.	.
CN(C(=O)COC(=O)c1cccc(S(=O)(=O)N2CCCCCC2)c1)c1ccccc1	1%	14	-29%	.	.	.
Cc1ccc(NC(=O)C2C(c3ccccc3)C=CC(c3ccccc3)C2C(=O)O)cc1 (configuration not stated)	29µM*	18	21µM*	-11%	5	-4%
CCn1c(=O)n(CC)c2cc(N3CCCC3)c(NC(=O)c3ccccc3F)cc21	18µM*	?	12µM*	9%	-12	?
Cc1cc(N2CCCC2)nc2ccc(NC(=S)NC(C)C)cc12	?	-15	16µM*	0%	-3	8%
COc1ccc(CNc2ncnc3c2[nH]c2cc(OC)c(OC)cc23)cc1	?	-95*	?	.	23	?
COc1ccccc1CNC(=O)CCc1c(C)c2ccc(OC)c(C)c2oc1=O	?	.	-23%	7%	.	.
CCCCCCCCN1C(=O)[C@H](CC(=O)NCC2CCCCC2)C[C@@]2(C(=O)OC)CCCCC=C12	21µM*	0	16µM*	.	.	.
COc1ccc(S(N)(=O)=O)cc1C(=O)OCCCOc1ccc(F)cc1	1%	-9	-5%	.	11	?
O=C(Cc1ccccc1)NCc1ccc2c(c1)OCO2	-6%	0	-5%	0%	6	?
COc1ccc(C(c2nnnn2Cc2ccc(F)cc2)N2CCN(c3ccc(OC)cc3)CC2)cc1 (configuration not stated)	23µM*	-22	15µM*	1%	-2	-1%
Cc1nn(-c2ccc(N3CCOCC3)nn2)c(C)c1CCC(=O)Nc1ccc(F)cc1F	?	.	?	8%	.	.
CCOC(=O)c1c(NC(=O)CSc2cn(CCNC(=O)c3c(F)cccc3F)c3ccccc23)sc2c1CCCC2	?	.	?	8%	.	.
CCCOc1ccc(F)cc1-c1cc(C(=O)Nc2ccc(OC)nc2)[nH]n1	?	?	18µM*	.	.	.
Nc1c(C(=O)NCc2ccc3c(c2)OCO3)nnn1Cc1ccc(Br)cc1	9%	13	-8%	8%	0	-1%
CCc1ccc(-n2c(=O)c3cccnc3n2CC(=O)Nc2cc(F)ccc2F)cc1	2.6µM*	.	8.2µM*	8%	.	.
Cc1ccc(CNC(=O)CN(C)S(=O)(=O)c2ccc(Br)s2)cc1	-14%	.	?	-2%	.	.

Compound activity: PubChem BioAssay, National Center for Advancing Translational Sciences (NCATS)
